High-throughput results: PubChem BioAssay, several laboratories
Measles CPE – protection of cells from measles virus; Measles virus-infected cells, CPE protection, absorbance; protection (pct of control), % at 4 µM; 1.5% of 140,000 active; AID 841; in the data active = protection mostly above about 24%, no sharp cut-off; inactive = mostly below about 26%
NFkB transloc inh – blocks IL-1B driven NFkB nuclear translocation in HUVEC cells | HUVEC IL-1B NFkB p65 nuclear translocation imaging | inhibition, % at 2 µM | 0.43% of 94,000 active;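 active = inhibition above about 30% together with a positive call from visual inspection of the well image, limit read from the data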;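 also: nuclear over cytoplasmic p65 intensity ratio measured by imaging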
IL1B cytotox – HUVEC cytotoxicity counter-screen, IL-1B stimulated; HUVEC cell count loss, Hoechst imaging; cell count reduction, % at 2 µM; 0.41% of 94,000 active; AID 845;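 active = cell count reduction more than 3 SD above the screen-wide mean, cut at about 70% in these data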
IL1B NFkB pot – enhances IL-1B driven NFkB nuclear translocation; HUVEC IL-1B NFkB p65 nuclear translocation imaging; activation, % at 2 µM; 0.3% of 94,000 active;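 active = activation above 40%, about the mean plus 3 SD, also judged a hit on visual image review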;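 also: percent activation is computed from the nuclear over cytoplasmic p65 intensity ratio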
A number is an active result; i = inactive; nt = not tested or not shown. Compounds with a hit are over-represented: about 2.1% of the library has one in this group of screens.

SMILES | Measles CPE | NFkB transloc inh | IL1B cytotox | IL1B NFkB pot
O=C(c1ccc(S(=O)(=O)N2CCCC2)cc1)N1CCCc2ccccc21 | 36 | i | i | i
CCCC(=O)Nc1ccc(NC(=O)C2CC2)cn1 | i | i | i | i
CCS(=O)(=O)NCC(c1cccnc1)N1CCN(c2ccc(F)cc2)CC1 (stereo not given) | i | nt | nt | nt
CCCOc1ccc(/C=C/C(=O)Nc2ccc([N+](=O)[O-])cc2)cc1 | 51 | i | i | i
COc1ccc(-n2c(C)cc(/C=C3\C(=O)NN(c4ccccc4)C3=O)c2C)cc1 | 99 | nt | nt | nt
COc1ccccc1C1(CC(=O)O)CCOC(C)(C)C1 (stereo not given) | 33 | i | i | i
CC1=C(C(=O)Nc2ccccc2)C(c2ccc(C)o2)n2c(s/c(=C\c3ccco3)c2=O)=N1 (stereo not given) | i | i | i | i
COc1cccc(N=Cc2ccc(O)cc2O)c1 | 35 | nt | nt | nt
Cc1cc(C)c(C(N)=O)c(NC(=O)Nc2ccccc2Cl)n1 | i | i | i | i
Cc1noc(NS(=O)(=O)c2ccc(NC(=O)CSc3nc4c(cc3C#N)CCC4)cc2)c1C | i | i | i | 68
COCCN1C(=O)c2ccc(C(=O)Nc3nccs3)cc2C1=O | 30 | i | i | i
NNC(=O)CN1C(=O)Nc2ccc(Br)cc2C1c1ccccc1 (stereo not given) | i | i | i | i
O=C(NCCN1CCOCC1)c1cc(-c2ccc(Br)cc2)on1 | i | i | i | i
CCOC(=O)/C(C#N)=C1/C=CN(C)C(C)=N1 | 29 | i | i | i
CC(NC(=O)c1ccc(CS(=O)(=O)Cc2ccccc2F)o1)c1ccc2c(c1)OCCO2 (stereo not given) | i | i | i | i
CN(C)c1nc(Oc2ccc(=O)[nH]n2)nc(N2CCOCC2)n1 | i | i | i | i
CCCc1cc(=O)oc2cc(C)cc(O)c12 | i | i | i | i
COc1ccc(-c2n[nH]c(=S)n2-c2ccc3c(c2)OCCO3)cc1 | i | nt | nt | nt
CCCCNC(=O)Nc1nnc(-c2ccc(Cl)cc2)o1 | i | i | i | i
COc1ccccc1N1C(=O)C2C(c3ccccc3F)NN(C(=O)c3ccc(C)cc3)C2C1=O (stereo not given) | 51 | nt | nt | nt
COc1ccc2cc(CN(CCc3ccccc3)Cc3nnnn3Cc3ccco3)c(=O)[nH]c2c1 | i | nt | i | 168
Cc1noc(NS(=O)(=O)c2ccc(NC(=O)CSc3nc4ccccc4s3)cc2)c1C | i | i | 74 | i
COc1ccccc1C1C(C(C)=O)=C(C)N=c2s/c(=C\c3cc(OC)c(OC)c(OC)c3)c(=O)n21 (stereo not given) | i | 98 | 84 | i
O=C(c1ccc(S(=O)(=O)N2CCCCC2)cc1)N1CCCc2ccccc21 | i | i | i | i
S=C(Nc1ccccc1)Nc1ccc(Cl)cc1Cl | i | i | i | i
SMILES | Measles CPE | NFkB transloc inh | IL1B cytotox | IL1B NFkB pot
COc1ccc(NC(=O)Cn2nnc(-c3ccccc3F)n2)cc1 | 49 | i | i | i
Cc1ccc(C2C(=O)N(C3CCC(C)CC3)CC(=O)N2C2CCCC2)cc1 (stereo not given) | i | nt | nt | nt
COc1nc(Oc2ccc(=O)[nH]n2)nc(N2CCOCC2)n1 | 44 | i | i | i
O=C(O)CCCC(=O)Nc1ccc(C(=O)N2CCCCC2)cc1 | i | i | i | i
COc1ccc(S(=O)(=O)N2c3cc(Cl)ccc3Oc3nc4ccccc4nc32)cc1 | i | i | i | i
CC(C)C1N=C2c3ccccc3N=C(SCC(=O)NCCc3ccc(S(N)(=O)=O)cc3)N2C1=O (stereo not given) | 43 | nt | nt | nt
CCOC(=O)c1c(C)[nH]c(C(=O)Cn2c(=O)c3c(ncn3CC)n(Cc3ccccc3)c2=O)c1C | i | i | i | i
CCCOC(=O)CSc1nnc(-c2ccc(Cl)cc2Cl)o1 | i | i | i | i
CCCCNCC(=O)Nc1ccc(NC(=O)CNCCCC)cc1 | i | i | i | i
Clc1ccc(NC2(c3nnnn3C3CCCCC3)CCCCC2)cc1 | 50 | nt | nt | nt
N#CCCSc1ncnc2c1oc1ccccc12 | i | i | i | i
O=C(NCc1ccco1)c1cc(-c2cccs2)nc2ccccc12 | 59 | nt | nt | nt
CCCCN1CC2([N+](=O)[O-])C=CC(=O)C([N+](=O)[O-])(C1)C2CC(=O)c1ccccc1 (stereo not given) | i | nt | nt | nt
CC(=O)N1C(C(=O)O)CSC1c1cccc(C)c1 (stereo not given) | i | 36 | i | i
COc1cc2c(cc1OC)C(c1ccc3c(c1)OCO3)C1=C(CC(C)(C)CC1=O)N2 (stereo not given) | 25 | i | i | i
CCn1c(O)c(C=NCCN2CCOCC2)sc1=S | i | i | i | i
COc1cc(NC(=O)Cn2nnc(-c3ccccc3N)n2)cc(OC)c1 | i | i | i | i
O=C(NCCO)c1ccccc1O | 26 | i | i | i
O=C(CSc1nc(-c2ccccc2)cs1)NCc1ccco1 | i | 50 | i | i
CCOC(=O)c1cnc(SCC(=O)Nc2ccc(N3CCOCC3)c(Cl)c2)nc1N | i | i | i | i
Cc1ccc(NC2=C/C(=N\S(=O)(=O)c3cccs3)c3ccccc3C2=O)c(C)c1 | i | i | i | i
Cc1ccc(-c2nn(C)c(=O)c3ccccc23)cc1CNC(=O)Cn1nc(-c2ccccc2)c2ccccc2c1=O | i | i | i | i
CC1CC(C)CN(S(=O)(=O)c2cccc(C(=O)OCCN3CCCC3=O)c2)C1 (stereo not given) | i | i | i | i
COc1cc(SC)ccc1C(=O)Nc1ccc2c(c1)OCCO2 | i | i | i | 45
Cn1c2ccccc2c2c(C(=O)NCc3ccco3)cn(C3CCCCC3)c(=O)c21 | 42 | i | i | i
SMILES | Measles CPE | NFkB transloc inh | IL1B cytotox | IL1B NFkB pot
CC1(c2ccccc2)NC(=O)N(Cc2ccc([N+](=O)[O-])cc2)C1=O (stereo not given) | 53 | nt | nt | nt
COC(=O)c1cc(COc2ccc3oc(C)c(C(=O)OC)c3c2)c(C)o1 | i | i | i | i
COc1ccc(-c2nc(N3CCOCC3)nc3n[nH]c(N)c23)cc1 | 28 | nt | nt | nt
COc1ccccc1N1CCN(C(=O)COc2ccc(C)cc2Br)CC1 | i | i | i | i
O=C(Nc1ccc2c(c1)OC1(CCCC1)O2)C1CC1 | i | nt | nt | nt
Cc1cc(=O)[nH]c(SCCCOc2ccc(F)cc2)n1 | i | i | i | i
O=C(NNC(=O)c1cc(-c2ccccc2)nn1-c1ccccc1)c1ccccc1 | i | nt | nt | nt
Cc1oc(-c2ccccc2F)nc1CN1CCC(C(=O)NCCC2=CCCCC2)CC1 | 24 | i | i | i
CC1=C/C(=N\NC(=O)c2ccccc2)CC1 | i | nt | nt | nt
COn1c(=S)[nH]c2ccccc2c1=O | i | i | i | i
Cc1ccc(SC(C)C(=O)Nc2cccc(N(C)S(C)(=O)=O)c2)cc1 (stereo not given) | 33 | i | i | i
CCOc1ccc(NC(=O)Cn2nnc(-c3ccccc3F)n2)cc1 | i | i | i | i
CCCCNS(=O)(=O)c1ccc(OCC(=O)OC)cc1 | i | nt | nt | nt
Cn1nc(C(=O)NCc2ccco2)c2ccccc2c1=O | 24 | nt | nt | nt
O=S(=O)(c1ccc(Cl)cc1)N1c2ccccc2Oc2nc3ccccc3nc21 | i | 97 | 86 | i
COCc1nnc(NS(=O)(=O)c2ccc(C)cc2)s1 | i | i | i | i
CCC(C)NC(=O)CSC1=Nc2ccccc2C2=NC(CC(=O)NCc3ccc(F)cc3)C(=O)N12 (stereo not given) | i | i | i | i
CCN1CC2([N+](=O)[O-])C=CC(=O)C([N+](=O)[O-])(C1)C2CC(=O)c1ccccc1 (stereo not given) | 27 | i | i | i
O=C(O)COc1ccc(NC(=O)c2cccs2)cc1 | 48 | i | i | i
CCCCOc1ccc(/C=C/C(=O)Nc2ccc([N+](=O)[O-])cc2C)cc1 | i | nt | nt | nt
CCOc1cccc(C2C(C(=O)c3ccc(C)o3)=C(O)C(=O)N2Cc2ccncc2)c1 (stereo not given) | i | 30 | i | i
Nc1nc(CSCCO)nc(Nc2ccccc2)n1 | 32 | i | i | i
